Experimental data: article PMC11006913

Columns and labels:
Assay in all cases: PBM; 200 nM protein, PBS
Conditions in all cases: dsDNA, one strand shown
[1] = biological target: ALX1 (Homo sapiens, UniProt Q15699 118-204, L144V)
[2] = biological target: ALX1 (Homo sapiens, UniProt Q15699 118-204, L144R)
[3] = biological target: NKX3-2 (Homo sapiens, UniProt P78367 192-278, P234S)
[4] = biological target: ALX1 (Homo sapiens, UniProt Q15699 118-204)
[5] = biological target: NKX3-2 (Homo sapiens, UniProt P78367 192-278)
[6] = biological target: VAX1 (Homo sapiens, UniProt Q5SQQ9 86-172)
[7] = biological target: VAX1 (Homo sapiens, UniProt Q5SQQ9 86-172, T142I)
[8] = biological target: VAX1 (Homo sapiens, UniProt Q5SQQ9 86-172, K157R)
[9] = biological target: PITX2 (Homo sapiens, UniProt Q99697 72-157)
[10] = biological target: MSX2 (Homo sapiens, UniProt P35548 130-214, R199I)
[11] = biological target: MSX2 (Homo sapiens, UniProt P35548 130-214)
[12] = biological target: MSX2 (Homo sapiens, UniProt P35548 130-214, F161Y)
[13] = biological target: ALX3 (Homo sapiens, UniProt O95076 139-225, N203Q)
[14] = biological target: ALX3 (Homo sapiens, UniProt O95076 139-225)
[15] = biological target: ALX3 (Homo sapiens, UniProt O95076 139-225, L168Q)
[16] = biological target: ALX3 (Homo sapiens, UniProt O95076 139-225, L168V)
[17] = biological target: ALX3 (Homo sapiens, UniProt O95076 139-225, N203S)
Sequence of ALX3 (Homo sapiens, UniProt O95076 139-225, N203S) (O95076 139-225 N203S): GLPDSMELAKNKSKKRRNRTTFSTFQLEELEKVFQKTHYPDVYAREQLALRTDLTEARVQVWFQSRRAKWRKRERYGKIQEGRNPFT

Sequence of ALX1 (Homo sapiens, UniProt Q15699 118-204, L144R) (Q15699 118-204 L144R): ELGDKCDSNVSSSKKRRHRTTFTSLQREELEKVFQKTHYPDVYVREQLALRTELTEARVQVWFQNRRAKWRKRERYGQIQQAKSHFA
Sequence of ALX1 (Homo sapiens, UniProt Q15699 118-204, L144V) (Q15699 118-204 L144V): as the sequence (Q15699 118-204 L144R) above, with R27V counted along it
Sequence of ALX1 (Homo sapiens, UniProt Q15699 118-204) (Q15699 118-204): as the sequence (Q15699 118-204 L144R) above, with R27L counted along it
Sequence of MSX2 (Homo sapiens, UniProt P35548 130-214, F161Y) (P35548 130-214 F161Y): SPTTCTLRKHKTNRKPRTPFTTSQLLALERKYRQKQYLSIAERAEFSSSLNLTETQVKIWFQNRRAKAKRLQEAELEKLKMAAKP
Sequence of MSX2 (Homo sapiens, UniProt P35548 130-214, R199I) (P35548 130-214 R199I): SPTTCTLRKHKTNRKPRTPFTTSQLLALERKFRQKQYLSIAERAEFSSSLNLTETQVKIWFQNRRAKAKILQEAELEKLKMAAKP
Sequence of MSX2 (Homo sapiens, UniProt P35548 130-214) (P35548 130-214): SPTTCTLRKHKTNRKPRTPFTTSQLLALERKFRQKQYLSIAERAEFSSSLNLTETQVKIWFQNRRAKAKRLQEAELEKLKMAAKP
Sequence of VAX1 (Homo sapiens, UniProt Q5SQQ9 86-172) (Q5SQQ9 86-172): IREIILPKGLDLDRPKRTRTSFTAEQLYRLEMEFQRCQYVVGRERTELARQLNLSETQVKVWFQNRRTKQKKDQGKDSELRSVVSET
Sequence of VAX1 (Homo sapiens, UniProt Q5SQQ9 86-172, T142I) (Q5SQQ9 86-172 T142I): as the sequence (Q5SQQ9 86-172) above, with T57I counted along it
Sequence of VAX1 (Homo sapiens, UniProt Q5SQQ9 86-172, K157R) (Q5SQQ9 86-172 K157R): as the sequence (Q5SQQ9 86-172) above, with K72R counted along it
Sequence of ALX3 (Homo sapiens, UniProt O95076 139-225, N203Q) (O95076 139-225 N203Q): as the sequence (O95076 139-225 N203S) above, with S65Q counted along it
Sequence of ALX3 (Homo sapiens, UniProt O95076 139-225) (O95076 139-225): as the sequence (O95076 139-225 N203S) above, with S65N counted along it
Sequence of ALX3 (Homo sapiens, UniProt O95076 139-225, L168V) (O95076 139-225 L168V): as the sequence (O95076 139-225 N203S) above, with L30V, S65N counted along it
Sequence of NKX3-2 (Homo sapiens, UniProt P78367 192-278, P234S) (P78367 192-278 P234S): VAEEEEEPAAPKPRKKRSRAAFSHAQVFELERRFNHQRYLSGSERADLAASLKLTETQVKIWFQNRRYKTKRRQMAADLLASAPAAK
Sequence of ALX3 (Homo sapiens, UniProt O95076 139-225, L168Q) (O95076 139-225 L168Q): as the sequence (O95076 139-225 N203S) above, with L30Q, S65N counted along it
Sequence of NKX3-2 (Homo sapiens, UniProt P78367 192-278) (P78367 192-278): as the sequence (P78367 192-278 P234S) above, with S43P counted along it

CTCTTGGC
binding signal [1]: 6.39 upbm affinity estimate (log intensity, higher = more binding, comparable within an allelic series)
binding signal [2]: 6.52 upbm affinity estimate (log intensity, higher = more binding, comparable within an allelic series)
binding signal [3]: 11.6 upbm affinity estimate (log intensity, higher = more binding, comparable within an allelic series)
binding signal [4]: 6.47 upbm affinity estimate (log intensity, higher = more binding, comparable within an allelic series)
binding signal [5]: 11.7 upbm affinity estimate (log intensity, higher = more binding, comparable within an allelic series)

AGGCCGGG
binding signal [1]: 6.61 upbm affinity estimate (log intensity, higher = more binding, comparable within an allelic series)
binding signal [2]: 6.52 upbm affinity estimate (log intensity, higher = more binding, comparable within an allelic series)
binding signal [6]: 6.99 upbm affinity estimate (log intensity, higher = more binding, comparable within an allelic series)
binding signal [7]: 7.01 upbm affinity estimate (log intensity, higher = more binding, comparable within an allelic series)
binding signal [4]: 6.54 upbm affinity estimate (log intensity, higher = more binding, comparable within an allelic series)
binding signal [8]: 7.01 upbm affinity estimate (log intensity, higher = more binding, comparable within an allelic series)

CACGCTCG
binding signal [1]: 6.33 upbm affinity estimate (log intensity, higher = more binding, comparable within an allelic series)
binding signal [9]: 7.92 upbm affinity estimate (log intensity, higher = more binding, comparable within an allelic series)
binding signal [2]: 6.26 upbm affinity estimate (log intensity, higher = more binding, comparable within an allelic series)
binding signal [4]: 6.3 upbm affinity estimate (log intensity, higher = more binding, comparable within an allelic series)

AATGAACC
binding signal [1]: 8.42 upbm affinity estimate (log intensity, higher = more binding, comparable within an allelic series)
binding signal [2]: 8.46 upbm affinity estimate (log intensity, higher = more binding, comparable within an allelic series)
binding signal [4]: 8.7 upbm affinity estimate (log intensity, higher = more binding, comparable within an allelic series)

CACCAGCC
binding signal [10]: 9.46 upbm affinity estimate (log intensity, higher = more binding, comparable within an allelic series)
binding signal [11]: 9.42 upbm affinity estimate (log intensity, higher = more binding, comparable within an allelic series)
binding signal [12]: 9.47 upbm affinity estimate (log intensity, higher = more binding, comparable within an allelic series)

AAATGATG
binding signal [1]: 8.1 upbm affinity estimate (log intensity, higher = more binding, comparable within an allelic series)
binding signal [2]: 8.04 upbm affinity estimate (log intensity, higher = more binding, comparable within an allelic series)
binding signal [4]: 8.35 upbm affinity estimate (log intensity, higher = more binding, comparable within an allelic series)

CGCCCACG
binding signal [10]: 9.47 upbm affinity estimate (log intensity, higher = more binding, comparable within an allelic series)
binding signal [11]: 9.54 upbm affinity estimate (log intensity, higher = more binding, comparable within an allelic series)
binding signal [12]: 9.52 upbm affinity estimate (log intensity, higher = more binding, comparable within an allelic series)

AGGGGGAG
binding signal [10]: 9.43 upbm affinity estimate (log intensity, higher = more binding, comparable within an allelic series)
binding signal [11]: 9.52 upbm affinity estimate (log intensity, higher = more binding, comparable within an allelic series)
binding signal [12]: 9.49 upbm affinity estimate (log intensity, higher = more binding, comparable within an allelic series)

AGCTACGA
binding signal [1]: 6.35 upbm affinity estimate (log intensity, higher = more binding, comparable within an allelic series)
binding signal [2]: 6.56 upbm affinity estimate (log intensity, higher = more binding, comparable within an allelic series)
binding signal [4]: 6.35 upbm affinity estimate (log intensity, higher = more binding, comparable within an allelic series)

AGAGCGCC
binding signal [1]: 6.46 upbm affinity estimate (log intensity, higher = more binding, comparable within an allelic series)
binding signal [13]: 7.79 upbm affinity estimate (log intensity, higher = more binding, comparable within an allelic series)
binding signal [2]: 6.49 upbm affinity estimate (log intensity, higher = more binding, comparable within an allelic series)
binding signal [14]: 7.87 upbm affinity estimate (log intensity, higher = more binding, comparable within an allelic series)
binding signal [15]: 7.76 upbm affinity estimate (log intensity, higher = more binding, comparable within an allelic series)
binding signal [16]: 7.79 upbm affinity estimate (log intensity, higher = more binding, comparable within an allelic series)
binding signal [4]: 6.45 upbm affinity estimate (log intensity, higher = more binding, comparable within an allelic series)
binding signal [17]: 7.78 upbm affinity estimate (log intensity, higher = more binding, comparable within an allelic series)

CCTCAATC
binding signal [1]: 7.8 upbm affinity estimate (log intensity, higher = more binding, comparable within an allelic series)
binding signal [2]: 7.78 upbm affinity estimate (log intensity, higher = more binding, comparable within an allelic series)
binding signal [4]: 7.96 upbm affinity estimate (log intensity, higher = more binding, comparable within an allelic series)

ACCCGCGT
binding signal [1]: 6.47 upbm affinity estimate (log intensity, higher = more binding, comparable within an allelic series)
binding signal [2]: 6.51 upbm affinity estimate (log intensity, higher = more binding, comparable within an allelic series)
binding signal [4]: 6.45 upbm affinity estimate (log intensity, higher = more binding, comparable within an allelic series)

CCTGAGCC
binding signal [10]: 9.54 upbm affinity estimate (log intensity, higher = more binding, comparable within an allelic series)
binding signal [11]: 9.53 upbm affinity estimate (log intensity, higher = more binding, comparable within an allelic series)
binding signal [12]: 9.53 upbm affinity estimate (log intensity, higher = more binding, comparable within an allelic series)

ACTTTAAA
binding signal [1]: 8.62 upbm affinity estimate (log intensity, higher = more binding, comparable within an allelic series)
binding signal [2]: 8.74 upbm affinity estimate (log intensity, higher = more binding, comparable within an allelic series)
binding signal [4]: 8.8 upbm affinity estimate (log intensity, higher = more binding, comparable within an allelic series)

ACGATTAC
binding signal [1]: 8.4 upbm affinity estimate (log intensity, higher = more binding, comparable within an allelic series)
binding signal [2]: 8.26 upbm affinity estimate (log intensity, higher = more binding, comparable within an allelic series)
binding signal [4]: 8.62 upbm affinity estimate (log intensity, higher = more binding, comparable within an allelic series)

GCGGAGCC
binding signal [1]: 6.64 upbm affinity estimate (log intensity, higher = more binding, comparable within an allelic series)
binding signal [2]: 6.35 upbm affinity estimate (log intensity, higher = more binding, comparable within an allelic series)
binding signal [6]: 7.22 upbm affinity estimate (log intensity, higher = more binding, comparable within an allelic series)
binding signal [7]: 7.36 upbm affinity estimate (log intensity, higher = more binding, comparable within an allelic series)
binding signal [4]: 6.57 upbm affinity estimate (log intensity, higher = more binding, comparable within an allelic series)
binding signal [8]: 7.24 upbm affinity estimate (log intensity, higher = more binding, comparable within an allelic series)

GCCAGGAC
binding signal [10]: 9.69 upbm affinity estimate (log intensity, higher = more binding, comparable within an allelic series)
binding signal [11]: 9.71 upbm affinity estimate (log intensity, higher = more binding, comparable within an allelic series)
binding signal [12]: 9.76 upbm affinity estimate (log intensity, higher = more binding, comparable within an allelic series)

CGCTCAGC
binding signal [10]: 9.48 upbm affinity estimate (log intensity, higher = more binding, comparable within an allelic series)
binding signal [11]: 9.57 upbm affinity estimate (log intensity, higher = more binding, comparable within an allelic series)
binding signal [12]: 9.59 upbm affinity estimate (log intensity, higher = more binding, comparable within an allelic series)

AAAAATGT
binding signal [1]: 8.02 upbm affinity estimate (log intensity, higher = more binding, comparable within an allelic series)
binding signal [2]: 8.01 upbm affinity estimate (log intensity, higher = more binding, comparable within an allelic series)
binding signal [4]: 8.15 upbm affinity estimate (log intensity, higher = more binding, comparable within an allelic series)

GAGGAGCC
binding signal [1]: 6.5 upbm affinity estimate (log intensity, higher = more binding, comparable within an allelic series)
binding signal [2]: 6.54 upbm affinity estimate (log intensity, higher = more binding, comparable within an allelic series)
binding signal [4]: 6.27 upbm affinity estimate (log intensity, higher = more binding, comparable within an allelic series)

CCTACGCC
binding signal [1]: 6.43 upbm affinity estimate (log intensity, higher = more binding, comparable within an allelic series)
binding signal [2]: 6.36 upbm affinity estimate (log intensity, higher = more binding, comparable within an allelic series)
binding signal [4]: 6.5 upbm affinity estimate (log intensity, higher = more binding, comparable within an allelic series)

CCCCCCCC
binding signal [1]: 6.17 upbm affinity estimate (log intensity, higher = more binding, comparable within an allelic series)
binding signal [2]: 6 upbm affinity estimate (log intensity, higher = more binding, comparable within an allelic series)
binding signal [4]: 6.16 upbm affinity estimate (log intensity, higher = more binding, comparable within an allelic series)

AGATCATC
binding signal [1]: 7.78 upbm affinity estimate (log intensity, higher = more binding, comparable within an allelic series)
binding signal [2]: 7.76 upbm affinity estimate (log intensity, higher = more binding, comparable within an allelic series)
binding signal [4]: 7.9 upbm affinity estimate (log intensity, higher = more binding, comparable within an allelic series)

CCGTATTA
binding signal [1]: 8.94 upbm affinity estimate (log intensity, higher = more binding, comparable within an allelic series)
binding signal [2]: 8.73 upbm affinity estimate (log intensity, higher = more binding, comparable within an allelic series)
binding signal [4]: 9.27 upbm affinity estimate (log intensity, higher = more binding, comparable within an allelic series)

TCTGTTAA
binding signal [1]: 8.7 upbm affinity estimate (log intensity, higher = more binding, comparable within an allelic series)
binding signal [2]: 8.61 upbm affinity estimate (log intensity, higher = more binding, comparable within an allelic series)
binding signal [4]: 9.01 upbm affinity estimate (log intensity, higher = more binding, comparable within an allelic series)

ATATTGTC
binding signal [1]: 8.09 upbm affinity estimate (log intensity, higher = more binding, comparable within an allelic series)
binding signal [2]: 8.02 upbm affinity estimate (log intensity, higher = more binding, comparable within an allelic series)
binding signal [4]: 8 upbm affinity estimate (log intensity, higher = more binding, comparable within an allelic series)

CTAGCTGC
binding signal [1]: 6.42 upbm affinity estimate (log intensity, higher = more binding, comparable within an allelic series)
binding signal [2]: 6.45 upbm affinity estimate (log intensity, higher = more binding, comparable within an allelic series)
binding signal [4]: 6.31 upbm affinity estimate (log intensity, higher = more binding, comparable within an allelic series)

CAGACTGG
binding signal [1]: 6.33 upbm affinity estimate (log intensity, higher = more binding, comparable within an allelic series)
binding signal [2]: 6.4 upbm affinity estimate (log intensity, higher = more binding, comparable within an allelic series)
binding signal [4]: 6.39 upbm affinity estimate (log intensity, higher = more binding, comparable within an allelic series)

ACCCGCTC
binding signal [1]: 6.49 upbm affinity estimate (log intensity, higher = more binding, comparable within an allelic series)
binding signal [2]: 6.49 upbm affinity estimate (log intensity, higher = more binding, comparable within an allelic series)
binding signal [4]: 6.43 upbm affinity estimate (log intensity, higher = more binding, comparable within an allelic series)
